# Source: PubChem (National Center for Advancing Translational Sciences (NCATS))
# POLI inh: qHTS for Inhibitors of Polymerase Iota; Pol iota fluorescent replication assay, 10 min; Potency, µM (titrated, usually from 115 µM), for the others: at the highest dose activity, negative = inhibition, actives largely listed as inhibitors; 1% of 390,000 active; AID 588590, 2011
#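 Pol iota at 10 nM preincubated 15 min with compounds at room temperature; reaction started with fluorescent substrate, 50 nM final. Fluorescence read kinetically at 0 and 10 min; buffer-only wells as negative control.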
# Pol eta inh: qHTS for Inhibitors of Polymerase Eta | DNA polymerase eta (Homo sapiens), Q9Y253 | recombinant Pol eta, fluorescent DNA replication assay | Potency, µM (highest dose often 114 µM), inactives show at the top dose activity change, negative = inhibition, usual class: inhibitors | 1.2% of 390,000 active | AID 588591, 2011; also: % is scaled to controls: 0 for no effect and ±100 for the full control effect
#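 Pol eta at 10 nM preincubated with compounds 15 min at room temperature; reaction started with fluorescent substrate (50 nM final) and read kinetically at 0 and 10 min.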
# POLB inh: qHTS Assay for Inhibitors of DNA Polymerase Beta | AID 485314, 2010 | P06746 | 1.3% of 340,000 active | Pol beta primer extension/strand displacement, fluorescence kinetic | Potency, µM (top dose mostly 114 µM), inactives show at the highest dose activity change, negative = inhibition, most hits filed as inhibitors; also: % is scaled to controls: 0 for no effect and ±100 for the full control effect
#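 Reaction started by 50 nM substrate onto compound-treated Pol beta (10 nM, 15 min preincubation, room temperature); plates read at 0 min and 10 min. Normalized concentration-effect data fitted by four-parameter Hill equation.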
# KAT2A inh: qHTS Assay for Inhibitors of GCN5L2; Histone acetyltransferase KAT2A (Homo sapiens), Q92830; GCN5L2 HAT assay, ThioGlo1 CoA-SH fluorescence; Potency, µM (highest dose often 58.9 µM), inactives show top-dose activity change, negative = inhibition, hits mostly inhibitors; 0.21% of 390,000 active; also: % is scaled to controls: 0 for no effect and ±100 for the full control effect
# Target sequence (Q92830 whole entry, looked up): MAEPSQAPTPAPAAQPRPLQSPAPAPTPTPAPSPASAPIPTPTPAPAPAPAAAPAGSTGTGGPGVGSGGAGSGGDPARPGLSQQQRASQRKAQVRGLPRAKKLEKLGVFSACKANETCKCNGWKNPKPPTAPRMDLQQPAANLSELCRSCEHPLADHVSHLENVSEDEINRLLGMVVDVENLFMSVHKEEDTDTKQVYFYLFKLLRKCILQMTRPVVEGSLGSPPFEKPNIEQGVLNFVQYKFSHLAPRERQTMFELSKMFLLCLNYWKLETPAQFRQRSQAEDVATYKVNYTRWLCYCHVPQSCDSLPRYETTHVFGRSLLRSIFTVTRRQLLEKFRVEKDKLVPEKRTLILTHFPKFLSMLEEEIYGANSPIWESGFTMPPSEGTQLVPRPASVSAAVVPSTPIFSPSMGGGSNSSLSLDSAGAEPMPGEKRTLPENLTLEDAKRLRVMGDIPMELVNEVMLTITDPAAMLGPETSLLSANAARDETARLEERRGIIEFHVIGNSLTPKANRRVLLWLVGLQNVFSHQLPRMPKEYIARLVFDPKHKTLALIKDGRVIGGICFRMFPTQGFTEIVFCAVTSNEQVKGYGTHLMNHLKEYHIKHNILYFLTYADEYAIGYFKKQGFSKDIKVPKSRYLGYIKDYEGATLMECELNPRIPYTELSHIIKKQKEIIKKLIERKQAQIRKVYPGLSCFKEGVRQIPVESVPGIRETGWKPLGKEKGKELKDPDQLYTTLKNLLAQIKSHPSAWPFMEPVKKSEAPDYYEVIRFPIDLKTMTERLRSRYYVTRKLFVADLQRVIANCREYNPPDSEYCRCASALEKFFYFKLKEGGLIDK
#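 Enzyme at 20nM final was mixed with library compounds for 15 min at room temperature. Peptide H3(1-25) at 75uM, acetyl-CoA at 70uM and ThioGlo1 at 50uM were then added. Plates were read immediately and after 20 min (Ex340nm/Em540nm).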
# POLK inh: qHTS for Inhibitors of Polymerase Kappa | DNA polymerase kappa (Homo sapiens), Q9UBT6 | purified Pol kappa, fluorescent DNA synthesis assay, 10 min | Potency, µM (highest dose often 107 µM), inactives show at the highest dose activity, negative = inhibition, actives largely listed as inhibitors | 0.53% of 400,000 active; also: % is scaled to controls: 0 for no effect and ±100 for the full control effect
#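 Readout: fluorescence, taken kinetically at 0 and 10 min. Conditions: 10 nM Pol kappa, 15 min RT compound preincubation, 50 nM substrate final. Controls: enzyme-free buffer wells.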
# GLS inhibitor: qHTS for Inhibitors of Glutaminase (GLS); 0.21% of 410,000 active; GLS enzymatic activity, qHTS titration; Potency, µM (series often up to 45.5 µM), inactives show at the top dose activity change, negative = inhibition, hits mostly inhibitors; Glutaminase kidney isoform, mitochondrial (Homo sapiens), O94925; also: % is scaled to controls: 0 for no effect and ±100 for the full control effect
#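 Read-out is an Amplex red fluorescence increase coupled through glutamate oxidase and HRP, measured before and after 30 min room-temperature incubation. hKGA is in 45 mM KH2PO4 (pH 8.2) with 0.02% Tween-20; glutamine added as 1mM solution.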
# Starred values were filed as active, the others as inactive; ? = inconclusive; / = no result given; ! = not confirmed by another sample; [ ] = another dose, or the depositor's remark. In the library only some 2.4% were active in any assay of this set; here they are far more common. Calls follow the shape of the dose curve; as a rule, active = well fitted inhibition curve with a large enough effect; inconclusive = small, poorly fitted or top-dose-only effect, or another doubt; inactive = no such curve, though single readings can be large or run the other way. Potency is read from the fitted curve at half-maximal effect.
SMILES,POLI inh,Pol eta inh,POLB inh,KAT2A inh,POLK inh,GLS inhibitor
COc1ccc(CCNC(=O)CCc2c(C)nc3c(c(C)nn3-c3ccc(C)cc3)c2C)c(OC)c1,8%,-14%,-19%,0%,-14%,-7%
Nc1ccc2c(c1)C(=O)c1ccccc1-2,3%,8%,/,/,-8%,-15%
COc1ccc(/C=N/n2c(-c3ccccc3)n[nH]c2=S)cc1,?,-3%,?,-1%,-7%,-17%
CC(=O)NCCn1c(SCC(=O)NCCC(C)C)nc2ccccc2c1=O,-9%,-12%,20%,-1%,22µM*,-4%
N#C/C(=C\c1ccc(-c2ccc(Br)cc2)o1)C(=O)Nc1ccccc1O,-9%,/,33%,1%,-8%,-2%
CC1Cc2cc(/C(O)=C3/C(=O)C(=O)N(CC4CCCO4)C3c3ccco3)ccc2O1 (stereo unspecified),?,14µM*,22µM*,-8%,-25%,-23%
Nc1ccccc1Sc1ccc(C(=O)c2ccccc2C(=O)O)cc1[N+](=O)[O-],-14%,?,-7%,20µM*,-5%,2%
O=C(OCC(=O)N1CCOCC1)c1ccc2c(c1)OCCO2,3%,-13%,11%,-3%,8%,-8%
CCn1cc2nc(SCC(=O)Nc3ccc(C)cc3C)n(Cc3ccc(C)cc3)c(=O)c2n1,21%,79µM*,10µM*,0%,-32%,0%
CCOc1cc(/C=C(\C#N)C(=O)Nc2cccc(C(=O)O)c2)cc(Br)c1OC(=O)c1ccc(OC)cc1,?,79µM*,16µM*,25µM*,?,4%
Cc1cc(=O)oc2cc(OCc3ccc(C(=O)OCC(=O)N(C)C4CCS(=O)(=O)C4)cc3)ccc12 (stereo unspecified),-11%,-17%,?,-2%,-12%,-5%
COc1ccc(-n2nc(C(=O)NCC(=O)Nc3cccc(Cl)c3)c3ccccc3c2=O)cc1OC,48%,?,25µM*,-6%,3%,16%
O=C(/C=C/c1ccc(O)cc1)c1ccccc1O,/,/,/,-27%,?,/
Cc1cc(C)n2[nH]c(=O)c(N=Nc3ccccc3)c2n1,-7%,-12%,-2%,-7%,-11%,-1%
CCOc1ccc(NC(=O)NNC(=O)c2cc3ccccc3cc2O)cc1,79µM*,8%,?,-16%,-44%,13%
O=c1ccc2c(o1)/C(=C/C=C(Cl)Cl)CCC2,?,-10%,28µM*,-9%,-8%,-1%
COc1ccc(NC(=O)C2=CC(c3cccs3)=NS(=O)(=O)N2C)cc1,19%,-4%,32µM*!,-15%,5%,-5%
O=C(NCc1nc2ccccc2[nH]1)c1ccc(S(=O)(=O)N2CCCC2)cc1,128%,-11%,-3%,-1%,1%,17%
CC(=O)c1ccc(Sc2ccccc2N)c([N+](=O)[O-])c1,14%,-5%,?,-4%,-3%,0%
Cc1ccc2c(Cl)cc(Cl)c(OCC(=O)NCc3ccco3)c2n1,/,/,13µM*,?,/,/
CC(C)CCCC(C)CCCC(C)CCCC(C)C(=O)O (stereo unspecified),/,/,/,11µM*,30µM*,/
CCc1nnc(NS(=O)(=O)c2ccc(NC(=O)/C=C/c3ccc(OC)cc3OC)cc2)s1,?,?,56µM*,-13%,?,5%
CC(=O)N1CCc2cc(S(=O)(=O)C(C)CC(=O)Nc3ccc(Br)c(C)c3)ccc21 (stereo unspecified),-5%,-4%,-3%,-11%,-4%,-6%
O=C(CCCN1C(=O)/C(=C/c2cccs2)SC1=S)NNC(=O)c1ccncc1,?,?,25µM*,-9%,-6%,0%
COC1=C/C(=C/c2c(N)n3nc(-c4ccc(C)cc4)sc3nc2=O)C=CC1=O,14µM*,22µM*,56µM*,-4%,-10%,-10%
SMILES,POLI inh,Pol eta inh,POLB inh,KAT2A inh,POLK inh,GLS inhibitor
CCN1/C(=C/c2cc[n+](C)cc2)C=Cc2cc(C)ccc21,?,?,22µM*,2%,-20%,-11%
O=C(O)c1cc(NS(=O)(=O)c2ccc(NC3CCCCC3)c([N+](=O)[O-])c2)cc(C(=O)O)c1,-23%,45µM*,3%,-7%,-41%,20%
O=C(c1cccc([N+](=O)[O-])c1)N1c2ncnn2C2(CCCCC2)[C@@H]2CCCC[C@@H]21,?,3%,-14%,-7%,-6%,-2%
CN1C(C(=O)Nc2ccccn2)=C(O)c2sc(Cl)cc2S1(=O)=O,79µM*,0%,?,-26%,-10%,11%
CCOC(=O)COc1ccc2c(C)c(CCN(CC)CC)c(=O)oc2c1,/,/,/,/,/,5%
C=CCn1c(SCC(N)=O)nc2ccccc2c1=O,19%,/,/,/,-4%,/
COc1cc(/C=C2\Oc3cc(O)ccc3C2=O)ccc1O,?,-13%,?,?,-29%,19%
Cc1ccc(OCC(=O)NCC2(N(C)C)CCCCC2)cc1C,23%,-2%,1%,-9%,-1%,0%
Cc1csc(NC(=O)c2cc(-c3ccncc3)nc3ccccc23)n1,?,-14%,-9%,-5%,-17%,-9%
COc1ccccc1N1CCN(C(=O)c2cc3ccc4ccc(C)[nH]c4c3n2)CC1,7%,-25%,3%,-10%,-7%,10%
Cc1ccc(N(CC(O)COCc2ccco2)S(=O)(=O)c2ccc(C)cc2)cc1 (stereo unspecified),?,50µM*,22µM*,-15%,89µM*,1%
O=c1c2ccccc2sn1-c1ccc(Cl)c(S(=O)(=O)N2CCOCC2)c1,79µM*,/,/,/,-14%,/
Cc1ccc(N2CCN(S(=O)(=O)c3nnc(NC(=O)c4ccco4)s3)CC2)cc1,-13%,79µM*,?,-16%,-16%,4%
O=C(Nc1cccc(S(=O)(=O)Nc2ccccc2F)c1)c1ccco1,53%,-15%,/,-4%,-15%,3%
COc1ccc(OCC(=O)Nc2cccc(-c3nc4ccccc4s3)c2C)cc1,18%,/,4%,1%,8%,-4%
O=C(O)CCCNc1cc(N2CCC3(CC2)OCCO3)c2noc3c2c1C(=O)c1ccccc1-3,/,/,11µM*,?,/,/
O=C(N/N=C/c1ccccn1)c1cc(-c2ccc(Br)s2)[nH]n1,-12%,-29%,10µM*,-9%,-22%,4%
COc1ccc(-c2csc(Nc3ccc(S(=O)(=O)Nc4cc(C)on4)cc3)n2)cc1C,2%,89µM*,?,-5%,4%,35%
O=C(CCCN1C(=O)/C(=C/c2ccccc2)SC1=S)Nc1ccc(C(=O)O)c(O)c1,4%,-5%,-18%,-29%,-1%,?
